Measurements as given in PubChem BioAssay (Tox21).
Results filed as inconclusive are left out. Where a call stands in place of a potency, no number is given. Calls of active or inactive are those of the source. Calls follow the shape of the dose curve; as a rule, active = well fitted cell-killing curve with a large enough effect in the repeat runs; inconclusive = weak or mixed curves, or effect the other way; inactive = no such curve, though single readings can be large or run the other way.

Test: qHTS assay to identify small molecule agonists of the vitamin D receptor (VDR) signaling pathway - cell viability counter screen (AID 743224); also: nearly all actives have a fitted effect of over 50% in size
Conditions: VDR-bla HEK293T viability, CellTiter-Glo luminescence, 16 h; series mostly up to 62.6 µM
How it was run: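 Viability is measured in the same wells as the VDR-bla reporter assay: after 16 h compound treatment and 2 h substrate loading, CellTiter-Glo is added and luminescence read 30 min later.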
Potency is read from the fitted curve at half-maximal effect.

Row | SMILES | Potency
1 | O=C(/C=C/c1ccc(O)c(O)c1)O[C@@H]1C[C@](O)(C(=O)O)C[C@@H](O)[C@H]1O | inactive
2 | CCOC(=O)[C@H](CCc1ccccc1)N[C@H]1CCc2ccccc2N(CC(=O)O)C1=O | 21.1 µM (active)
3 | CC(=O)c1c(C)c([N+](=O)[O-])c(C(C)(C)C)c([N+](=O)[O-])c1C | inactive
4 | Cc1ncsc1CCO | inactive
5 | Cc1cccc(C(C)(C)C)c1O | inactive
6 | O=C(O)c1cccc(N(Cc2cccnc2)c2ccc(OC(F)F)c(OC(F)F)c2)c1 | inactive
7 | O=C(Cl)c1ccc([N+](=O)[O-])cc1 | inactive
8 | CN(C)C/C=C(/c1ccc(Br)cc1)c1cccnc1 | inactive
9 | CC(C)(C)c1ccc(S)cc1 | inactive
10 | COc1ccc([C@@H]2Sc3ccccc3N(CCN(C)C)C(=O)[C@@H]2OC(C)=O)cc1 | inactive
11 | CCCCCCCCCC=O | inactive
12 | N=C(N=C(N)N)N1CCOCC1 | inactive
13 | CCOc1cc(OCC)c(C(=O)CCC(=O)O)cc1OCC | inactive
14 | Oc1ccc(O)c2c(O)cccc12 | inactive
15 | CCOC(=S)SSC(=S)OCC | inactive
16 | CCOc1nc2cccc(C(=O)O)c2n1Cc1ccc(-c2ccccc2-c2nn[nH]n2)cc1 | inactive
17 | C[C@@H](C1=C(CCN(C)C)Cc2ccccc21)c1ccccn1 | inactive

Row | SMILES | Potency
18 | SC1CCCC1 | inactive
19 | CCN(CC)CCOC(=O)C1(c2ccccc2)CCCC1 | inactive
20 | Nc1nc(N)c2nc(CNc3ccc(C(=O)N[C@@H](CCC(=O)O)C(=O)O)cc3)cnc2n1 | 0.0288 µM (active)
21 | CC(C(=O)O)c1ccc(-c2ccccc2)c(F)c1 (centres undefined) | inactive
22 | CCCCCCCCCCCCC(=O)O | inactive
23 | CCCCCCCCCCCCCCCBr | inactive
24 | O=C1c2cccc(O)c2C(=O)c2c(O)cc(CO)cc21 | inactive
25 | NCc1ccccc1 | inactive
26 | C1=Cc2ccccc2C1 | inactive
27 | CN(C)CC/C=C1\c2ccccc2COc2ccccc21 | inactive
28 | C=CC(C)(CCC=C(C)C)OC(=O)c1ccccc1 (centres undefined) | inactive
29 | CCN(CC)CCNC(C(=O)OCCC(C)C)c1ccccc1 (centres undefined) | inactive
30 | CC(C)(C)C1CCCCC1O (centres undefined) | inactive
31 | Cc1ccc(C(=O)C(C)CN2CCCCC2)cc1 (centres undefined) | inactive
32 | c1ccc(OCc2ccc(CCCN3CCOCC3)cc2)cc1 | inactive
33 | O=C(C(=O)c1ccc(Br)cc1)c1ccc(Br)cc1 | inactive
34 | OCC1CC2CC1C1CCC(CO)C21 (centres undefined) | inactive
